This is an account of results in the supplement of paper PMC10849652.

The full data set covers some 7,900 targets. This sample favours those with a hit. About 0.6% of all pairs of compound and target were hits. Values without a mark were called inactive.

Common to all, as to assay: log2 fold change, soluble protein after heating vs DMSO (PISA); higher = thermal stabilisation; K562 cells, 10 uM, 30 min; active = over 0.2 and 3.5 SD of the protein, either way, in both replicates (recomputed)
Compound in test [1]: COC1=CC=C(C=C1)CN2C=CC3=C2C=C(C=C3)C(=O)NO
The procedure, abridged: (§1)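 Thermal stability values are relative to control samples and come from duplicates. They are expressed as log2 fold changes. For measurement, K562 cells (2×10^6 cells/mL) received 10 μM compound for 30 min, and aliquots were heated for 3 min over 48°C-58°C, pooled, and extracted at 4°C in PBS with 0.5% NP-40. Soluble protein, the supernatant after 21,000xg for 90 min, was quantified by TMTpro 16plex LC-MS/MS with equalised channel sums.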

Compound in the next test: CON(C)C(=O)N1N=C(c2cc(F)ccc2F)S[C@@]1(CCCN)c1ccccc1 [filanesib]
The procedure, abridged: as §1

Compound in another test: CO[C@H]1C[C@@H]2CC[C@@H](C)[C@@](O)(O2)C(=O)C(=O)N2CCCC[C@H]2C(=O)O[C@H]([C@H](C)C[C@@H]2CC[C@H](n3cnnn3)[C@H](OC)C2)CC(=O)[C@H](C)/C=C(\C)[C@@H](O)[C@@H](OC)C(=O)[C@H](C)C[C@H](C)/C=C/C=C/C=C/1C [zotarolimus]
In short, it runs like this:
as §1

Compound in a further test: COc1cc(C(=O)O)ccc1NC(=O)[C@@H]1N[C@@H](CC(C)(C)C)[C@](C#N)(c2ccc(Cl)cc2F)[C@H]1c1cccc(Cl)c1F [idasanutlin]
In short, it runs like this:
as §1

Compound in a further test: COc1cc(Nc2ncc3c(n2)-c2ccc(Cl)cc2C(c2c(F)cccc2OC)=NC3)ccc1C(=O)O [alisertib]
The procedure, abridged: as §1

Compound in test [2]: COc1cc2nc(-c3cc(F)ccc3O)nc(N[C@@H]3CNC[C@H]3C(C)(C)O)c2cc1OC
The procedure, abridged:
as §1

Compound in another test: COc1cc2ncnc(Nc3ccc(F)c(Cl)c3)c2cc1OCCCN1CCOCC1 [gefitinib]
In short, it runs like this:
as §1

Compound in test [3]: COc1cccc2cc(-c3nc([C@H]4CC[C@H](C(=O)O)CC4)n4ncnc(N)c34)[nH]c12
In short, it runs like this:
as §1

Compound in another test: CS(=O)(=O)CCNCc1ccc(-c2ccc3ncnc(Nc4ccc(OCc5cccc(F)c5)c(Cl)c4)c3c2)o1 [lapatinib]
In short, it runs like this: as §1

Compound in another test: CS(=O)(=O)N1CCN(Cc2cc3nc(-c4cccc5[nH]ncc45)nc(N4CCOCC4)c3s2)CC1 [pictilisib]
In short, it runs like this:
as §1

Compound in test [4]: CS(=O)(=O)c1ccc(-c2cnc(N)c(C(=O)Nc3ccccc3)n2)cc1
The procedure, abridged: as §1

Compound in a further test: C[C@@H](Oc1cc(-c2cnn(C3CCNCC3)c2)cnc1N)c1c(Cl)ccc(F)c1Cl [crizotinib]
In short, it runs like this:
as §1

Compound in test [5]: C[C@@H]1COCCN1C2=NC(=NC(=C2)C3(CC3)S(=O)(=O)C)C4=C5C=CNC5=CC=C4
The procedure, abridged:
as §1

Compound in test [6]: C[C@H](C1=CC=C(C=C1)C(=O)NC2=C3C=CNC3=NC=C2)N
The procedure, abridged: as §1

Compound in the next test: C[C@H](Nc1ncnc2nc[nH]c12)c1cc2cccc(Cl)c2c(=O)n1-c1ccccc1 [duvelisib]
The procedure, abridged: as §1

Compound in the next test: Cc1cc(Nc2cc(CN3CCOCC3)c3nc(C)c(Cc4ccc(Cl)cc4F)n3n2)n[nH]1 [gandotinib]
The procedure, abridged:
as §1

Compound in a further test: Cc1cc(Nc2cc(N3CCN(C)CC3)nc(Sc3ccc(NC(=O)C4CC4)cc3)n2)n[nH]1 [tozasertib]
In short, it runs like this: as §1

Compound in test [7]: Cc1cc(SCc2sc(-c3ccc(C(F)(F)F)cc3)nc2C)ccc1OCC(=O)O
In short, it runs like this:
as §1

Compound in a further test: Cc1ccc(-n2nc(C(C)(C)C)cc2NC(=O)Nc2ccc(OCCN3CCOCC3)c3ccccc23)cc1 [doramapimod]
The procedure, abridged: as §1

Compound in another test: Cc1ccc(C(=O)N(CCCN)[C@@H](c2nc3cc(Cl)ccc3c(=O)n2Cc2ccccc2)C(C)C)cc1 [ispinesib]
In short, it runs like this: as §1

UniProt P39656, sequence (P39656 whole entry, looked up): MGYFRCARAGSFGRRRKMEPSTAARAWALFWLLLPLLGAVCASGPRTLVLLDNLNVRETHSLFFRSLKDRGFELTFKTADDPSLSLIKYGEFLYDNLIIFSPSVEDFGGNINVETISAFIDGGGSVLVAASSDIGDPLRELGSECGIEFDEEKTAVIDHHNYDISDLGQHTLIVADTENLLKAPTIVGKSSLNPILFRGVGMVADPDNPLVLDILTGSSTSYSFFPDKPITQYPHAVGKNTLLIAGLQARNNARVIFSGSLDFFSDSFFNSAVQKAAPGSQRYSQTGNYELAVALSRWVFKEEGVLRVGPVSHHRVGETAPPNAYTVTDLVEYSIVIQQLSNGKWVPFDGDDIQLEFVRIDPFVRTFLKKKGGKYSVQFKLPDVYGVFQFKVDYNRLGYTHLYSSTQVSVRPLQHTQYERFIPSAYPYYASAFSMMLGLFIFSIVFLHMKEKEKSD
UniProt Q96G46, sequence (Q96G46 whole entry, looked up): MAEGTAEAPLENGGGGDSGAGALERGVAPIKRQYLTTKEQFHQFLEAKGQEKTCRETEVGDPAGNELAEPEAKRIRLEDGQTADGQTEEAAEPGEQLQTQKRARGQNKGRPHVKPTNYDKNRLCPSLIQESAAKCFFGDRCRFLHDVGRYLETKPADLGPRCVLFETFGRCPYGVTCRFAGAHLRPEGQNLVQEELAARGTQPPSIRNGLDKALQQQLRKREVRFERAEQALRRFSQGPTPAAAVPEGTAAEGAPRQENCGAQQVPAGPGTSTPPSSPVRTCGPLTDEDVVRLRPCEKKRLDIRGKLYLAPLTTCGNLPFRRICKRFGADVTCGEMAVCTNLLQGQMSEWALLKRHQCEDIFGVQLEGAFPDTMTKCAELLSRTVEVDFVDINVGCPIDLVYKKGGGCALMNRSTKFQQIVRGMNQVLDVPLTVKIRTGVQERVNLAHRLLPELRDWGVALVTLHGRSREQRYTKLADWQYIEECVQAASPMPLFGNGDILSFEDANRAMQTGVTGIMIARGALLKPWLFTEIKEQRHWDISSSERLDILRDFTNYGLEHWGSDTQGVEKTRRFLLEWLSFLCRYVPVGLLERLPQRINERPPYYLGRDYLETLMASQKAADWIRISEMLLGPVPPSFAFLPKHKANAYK
UniProt Q8NBA8, sequence (Q8NBA8 whole entry, looked up): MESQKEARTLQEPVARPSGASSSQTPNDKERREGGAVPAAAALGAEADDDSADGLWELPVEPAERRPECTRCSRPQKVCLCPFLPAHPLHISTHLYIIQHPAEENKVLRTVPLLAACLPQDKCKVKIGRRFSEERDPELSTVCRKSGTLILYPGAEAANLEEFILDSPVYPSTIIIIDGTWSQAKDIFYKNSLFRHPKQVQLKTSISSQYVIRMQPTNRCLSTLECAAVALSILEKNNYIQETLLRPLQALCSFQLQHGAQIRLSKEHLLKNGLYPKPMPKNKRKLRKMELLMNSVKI
UniProt Q96A65, sequence (Q96A65 whole entry, looked up): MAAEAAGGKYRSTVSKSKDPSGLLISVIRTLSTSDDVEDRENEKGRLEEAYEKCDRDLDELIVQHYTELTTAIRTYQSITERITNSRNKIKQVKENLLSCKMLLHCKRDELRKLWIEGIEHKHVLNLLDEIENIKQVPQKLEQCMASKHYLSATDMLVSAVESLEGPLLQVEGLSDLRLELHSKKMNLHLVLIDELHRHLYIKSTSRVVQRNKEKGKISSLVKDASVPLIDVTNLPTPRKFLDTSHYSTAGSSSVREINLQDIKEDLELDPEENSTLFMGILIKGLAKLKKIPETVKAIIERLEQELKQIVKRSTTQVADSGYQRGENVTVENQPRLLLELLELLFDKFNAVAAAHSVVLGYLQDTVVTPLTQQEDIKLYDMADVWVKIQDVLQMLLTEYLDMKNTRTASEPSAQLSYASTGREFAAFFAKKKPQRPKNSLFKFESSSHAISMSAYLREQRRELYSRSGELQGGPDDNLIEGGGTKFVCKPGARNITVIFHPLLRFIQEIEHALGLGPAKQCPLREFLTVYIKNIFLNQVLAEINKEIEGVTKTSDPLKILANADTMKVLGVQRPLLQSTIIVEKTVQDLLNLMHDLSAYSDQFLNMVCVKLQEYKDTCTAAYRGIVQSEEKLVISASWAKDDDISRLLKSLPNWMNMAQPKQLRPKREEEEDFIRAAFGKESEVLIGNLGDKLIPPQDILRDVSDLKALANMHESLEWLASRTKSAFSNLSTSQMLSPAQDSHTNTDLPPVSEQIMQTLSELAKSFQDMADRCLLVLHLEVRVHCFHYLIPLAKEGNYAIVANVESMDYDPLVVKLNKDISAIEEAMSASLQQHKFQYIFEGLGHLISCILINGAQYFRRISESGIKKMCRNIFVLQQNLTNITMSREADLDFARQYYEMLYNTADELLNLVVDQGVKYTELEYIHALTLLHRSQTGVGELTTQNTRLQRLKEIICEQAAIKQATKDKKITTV
UniProt Q7L576, sequence (Q7L576 whole entry, looked up): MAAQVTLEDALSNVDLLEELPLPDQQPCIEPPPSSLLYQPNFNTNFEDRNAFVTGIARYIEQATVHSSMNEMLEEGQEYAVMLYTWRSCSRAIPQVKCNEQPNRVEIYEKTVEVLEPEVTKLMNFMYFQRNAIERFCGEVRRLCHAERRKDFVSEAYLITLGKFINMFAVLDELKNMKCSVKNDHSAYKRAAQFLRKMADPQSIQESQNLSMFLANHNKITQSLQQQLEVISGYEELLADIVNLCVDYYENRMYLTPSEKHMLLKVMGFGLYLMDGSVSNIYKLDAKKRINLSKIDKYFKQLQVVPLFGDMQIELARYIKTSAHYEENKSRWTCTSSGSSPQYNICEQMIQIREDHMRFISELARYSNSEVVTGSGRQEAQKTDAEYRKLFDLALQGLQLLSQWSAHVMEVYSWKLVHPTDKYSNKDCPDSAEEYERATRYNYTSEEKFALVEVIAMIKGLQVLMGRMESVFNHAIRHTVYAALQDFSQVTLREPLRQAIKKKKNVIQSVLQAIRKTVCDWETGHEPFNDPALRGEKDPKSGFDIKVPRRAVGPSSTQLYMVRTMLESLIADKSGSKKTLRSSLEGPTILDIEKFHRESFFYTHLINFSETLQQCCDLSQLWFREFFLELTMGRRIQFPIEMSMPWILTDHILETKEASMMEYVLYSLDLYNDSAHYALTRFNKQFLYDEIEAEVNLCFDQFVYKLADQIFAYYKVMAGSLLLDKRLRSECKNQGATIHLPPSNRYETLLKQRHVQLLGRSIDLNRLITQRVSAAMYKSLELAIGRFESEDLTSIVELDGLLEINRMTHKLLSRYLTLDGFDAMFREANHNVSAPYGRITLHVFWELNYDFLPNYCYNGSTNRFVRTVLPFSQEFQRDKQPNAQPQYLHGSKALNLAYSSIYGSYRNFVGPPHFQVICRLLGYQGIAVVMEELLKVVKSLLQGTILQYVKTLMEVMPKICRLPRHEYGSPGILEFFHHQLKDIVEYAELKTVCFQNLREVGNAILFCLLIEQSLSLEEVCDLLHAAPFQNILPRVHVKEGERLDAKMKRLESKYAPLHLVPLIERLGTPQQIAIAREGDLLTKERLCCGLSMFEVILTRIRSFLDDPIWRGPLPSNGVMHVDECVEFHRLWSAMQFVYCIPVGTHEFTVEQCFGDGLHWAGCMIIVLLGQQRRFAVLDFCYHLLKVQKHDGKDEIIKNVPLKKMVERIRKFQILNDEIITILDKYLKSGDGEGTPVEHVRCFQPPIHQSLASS
UniProt Q15369, sequence (Q15369 whole entry, looked up): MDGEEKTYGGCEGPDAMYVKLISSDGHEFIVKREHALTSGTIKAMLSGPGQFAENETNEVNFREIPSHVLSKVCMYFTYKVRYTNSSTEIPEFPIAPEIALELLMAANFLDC

For the target EXOC4 (UniProt Q96A65), the log2 fold change was 0.029 in test [1]; 0.009 with filanesib; 0.065 with zotarolimus; -0.052 with idasanutlin; -0.002 with alisertib; 0.164 in [2]. Also, the log2 fold change with gefitinib is 0.002; in [3], -0.086; with lapatinib, 0.008; with pictilisib, -0.059; in test [4], 0.003; with crizotinib, -0.275. Also, the log2 fold change in test [5] was -0.099; in test [6] it was 0.098; with duvelisib it was -0.028; with gandotinib, -0.068; in the test with tozasertib, 0.041; in test [7], 0.162. The log2 fold change is 0.016 in the test with doramapimod and -0.29 with ispinesib.

With CYFIP1 (UniProt Q7L576), the log2 fold change in [1] was 0.053; with filanesib it was -0.027; with zotarolimus it was 0.039; in the test with idasanutlin, -0.028; with alisertib, 0.061; in test [2], -0.004. In addition, the log2 fold change is 0.008 in the test with gefitinib; 0.013 in test [3]; 0.023 in the test with lapatinib; 0.097 with pictilisib; 0.038 in test [4]; -0.029 with crizotinib. Moreover, the log2 fold change was 0.063 in test [5]; -0.042 in test [6]; 0.031 with duvelisib; -0.079 with gandotinib; 0 in the test with tozasertib; 0.038 in test [7]. The log2 fold change with doramapimod was -0.026; with ispinesib, 0.031.

Consider EED, A0A5F9ZI63, for which the log2 fold change in [1] is 0.008; with filanesib, 0.115; with zotarolimus, -0.01; with idasanutlin, 0.08; with alisertib, -0.097; in test [2], 0.032. Moreover, the log2 fold change with gefitinib was 0.006; in test [3] it was 0.018; with lapatinib, 0.091; with pictilisib, -0.163; in [4], -0.074; in the test with crizotinib it was 0.045. Besides, the log2 fold change in test [5] is -0.047; in test [6] it was 0.007; in the test with duvelisib it was 0.014; with gandotinib it was 0.07; with tozasertib it was -0.016; in test [7], -0.013. Moreover, the figures for the log2 fold change with doramapimod and in the test with ispinesib were 0.028 and 0.019, respectively.

Take DUS3L (UniProt Q96G46): the log2 fold change was 0.069 in test [1]; 0.018 with filanesib; 0.001 in the test with zotarolimus; 0.011 with idasanutlin; -0.071 in the test with alisertib; 0.01 in test [2]. In addition, the log2 fold change in the test with gefitinib was 0.02; in test [3], 0.035; with lapatinib it was -0.037; with pictilisib, -0.181; in [4], -0.015; with crizotinib it was 0.112. Besides, the log2 fold change is 0.019 in [5]; -0.075 in test [6]; -0.005 with duvelisib; -0.027 with gandotinib; 0.043 with tozasertib; 0.022 in [7]. Moreover, the log2 fold change in the test with doramapimod is 0.033; with ispinesib it was 0.

Regarding DTWD2 (UniProt Q8NBA8), the log2 fold change in test [1] is -0.229; with filanesib, 0.307; in the test with zotarolimus it was -0.036; with idasanutlin, -0.073; with alisertib, 0.069; in test [2], -0.18. The log2 fold change was -0.159 with gefitinib; 0.002 in [3]; 0.151 in the test with lapatinib; -0.042 with pictilisib; 0.06 in test [4]; 0.133 in the test with crizotinib. In addition, the log2 fold change in test [5] is 0.137; in test [6], -0.103; in the test with duvelisib it was -0.036; in the test with gandotinib it was 0.027; with tozasertib, -0.019; in test [7], 0. The log2 fold change with doramapimod was 0.009; with ispinesib, -0.092.

As for DDOST (UniProt P39656), the log2 fold change in test [1] was -0.068; with filanesib it was -0.009; in the test with zotarolimus it was 0.036; with idasanutlin, 0.013; with alisertib it was -0.065; in test [2] it was 0.003. For the same target, the log2 fold change is -0.019 in the test with gefitinib; 0.012 in test [3]; 0.019 with lapatinib; -0.04 with pictilisib; 0.014 in test [4]; -0.051 with crizotinib. Further, the log2 fold change in test [5] was -0.065; in test [6], -0.055; with duvelisib, -0.074; with gandotinib, 0.02; with tozasertib, 0.022; in test [7], -0.016. In addition, the log2 fold change in the test with doramapimod was 0.005; with ispinesib, 0.13.

On to ELOC (UniProt Q15369), for which the log2 fold change in [1] is 0.007; in the test with filanesib it was 0.04; with zotarolimus it was 0.096; in the test with idasanutlin, -0.009; with alisertib, -0.009; in test [2], 0.033. Besides, the log2 fold change was -0.006 with gefitinib; 0.011 in test [3]; -0.002 with lapatinib; 0.105 in the test with pictilisib; 0.038 in test [4]; 0.074 in the test with crizotinib. The log2 fold change in test [5] is 0.279 (active); in [6], -0.07; with duvelisib, 0.137; in the test with gandotinib, -0.001; in the test with tozasertib it was 0.06; in test [7], -0.015. Further, the log2 fold change is 0.012 with doramapimod and 0.134 with ispinesib.
